Structures are written as SMILES.

In the test the test system is Vero E6 infected with SARS-CoV-2. Put plainly: morphology score (similarity to uninfected cells); higher = more like uninfected cells. The conditions noted are these: 24 h.
On to `COC(=O)/C=C/C(=O)N[C@@H]1CC[C@@]2(O)[C@H]3Cc4ccc(O)c5c4[C@@]2(CCN3CC2CC2)[C@H]1O5` [beta-funaltrexamine] (10 µM), for which the morphology score worked out at 0.0225.

Consider `COc1ncc(-c2ccc3c(Nc4cc(Oc5cc(F)cc(F)c5)cc(C(=O)O)c4)c(S(=O)(=O)NC4CC4)cnc3c2)c(OC)n1` (10 µM), for which the morphology score is -0.00104.

As to `Cc1ccccc1-n1c(CF)nc2ccc(N)cc2c1=O` [afloqualone] (10 µM), the morphology score came out at 0.166.

In the case of `CN(C)C/C=C(/c1ccc(Br)cc1)c1cccnc1` [zimelidine] (10 µM), the morphology score was 0.166.

Consider `COc1c(C)cnc(Cn2cc(C#CCC(C)(C)O)c3c(Cl)nc(N)nc32)c1C` (10 µM), for which the morphology score is 0.181.

For `Cc1cc(-c2ccccc2)nnc1NCCN1CCOCC1` [minaprine] (10 µM), the morphology score came to 0.145.

With `CN1C(=O)CC(c2ccccc2)C1=O` (stereo not given) [phensuximide] (10 µM), the morphology score is 0.0814.

On to `CC[C@]1(O)C[C@@H]2CN(CCc3c([nH]c4ccccc34)[C@@](C(=O)OC)(c3cc4c(cc3OC)N(C)[C@H]3[C@@](O)(C(N)=O)[C@H](O)[C@]5(CC)C=CCN6CC[C@]43[C@@H]65)C2)C1` [vindesine] (10 µM), for which the morphology score was -0.107.

Compound `COc1cccc(OCCCN)c1-c1cc(Nc2cnc(C#N)cn2)n[nH]1` (10 µM) registered a morphology score of -0.0952.

Compound `COc1cccc(OC)c1C(=O)N[C@@H]1C(=O)N2[C@@H]1SC(C)(C)[C@@H]2C(=O)O` [methicillin] (10 µM) showed a morphology score of -0.0574.

On to `Cc1cc(NC(=O)Nc2ccc(N(C)C)cc2)c2cc(F)cc(F)c2n1` (10 µM), for which the morphology score is 0.204.

Compound `CC(C)(C)c1[nH]cnc1/C=c1\[nH]c(=O)/c(=C/c2ccccc2)[nH]c1=O` [plinabulin] (0.833333 µM) registered a morphology score of -0.0585.

On to `Cc1cccc(NC(=O)c2ccc(C(F)(F)F)cc2C(=O)O)n1` (10 µM), for which the morphology score is -0.208.

`FC(F)c1nc2ccccc2n1-c1nc(N2CCOCC2)nc(N2CCOCC2)n1` (10 µM) came in with a morphology score of -0.0463.

In turn, `C=CC1=C(C)C2=CC3=NC(=C(CC(=O)O)C4=NC(=C(C)C4=C(O)O)C=c4[nH]c(c(C)c4CC)=CC1=N2)C(CCC(=O)O)C3C` (stereo not given) [chlorophyllin] (10 µM) had a morphology score of 0.148.

As for `CCOC(=O)C1=C(C)NC(C)=C(C(=O)OCC)C1c1ccccc1/C=C/C(=O)OC(C)(C)C` [lacidipine] (10 µM), the morphology score is 0.101.

`Nc1nc2c(ncn2COC(CO)CO)c(=O)[nH]1` [ganciclovir] (10 µM) returned a morphology score of 0.108.

In turn, `CC(C)NC[C@@H](O)COc1ccc(CC(N)=O)cc1` (racemic) [atenolol-(+/-)] (10 µM) yielded a morphology score of 0.0556.

`CN1CCC[C@@H]1CCO[C@](C)(c1ccccc1)c1ccc(Cl)cc1` [clemastine] (10 µM) registered a morphology score of 0.677.

Take `O=C(OCC(COC(=O)c1cccnc1)(COC(=O)c1cccnc1)COC(=O)c1cccnc1)c1cccnc1` [niceritrol] (0.833333 µM): the morphology score stood at 0.129.

Regarding `NC1CCN(c2nc3c(cc2F)c(=O)c(C(=O)O)cn3-c2ccc(F)cc2F)C1` (stereo not given) [tosufloxacin] (10 µM), the morphology score is -0.115.

Turning to `C[C@@H](O)[C@H](N)C(=O)N1CCC[C@H]1C(=O)N1CCC[C@H]1C(=O)N[C@H](C(N)=O)[C@@H](C)O` [rapastinel] (10 µM), the morphology score was -0.00969.

`O=C(O)c1ccc(N2C(=O)/C(=C/c3ccc(-c4ccc([N+](=O)[O-])cc4)o3)C=C2c2ccccc2)cc1` (10 µM) had a morphology score of 0.184.

On to `N#Cc1cccc(-c2c[nH]c3ncnc(N4CCOCC4)c23)c1` (10 µM), for which the morphology score came to 0.304.

Regarding `C=C(C)[C@@H]1CC[C@]2(C(=O)O)CC[C@]3(C)[C@H](CC[C@@H]4[C@@]5(C)CC[C@H](OC(=O)CC(C)(C)C(=O)O)C(C)(C)[C@@H]5CC[C@]43C)[C@@H]12` [bevirimat-dimeglumine] (10 µM), the morphology score was -0.0115.

`Cc1cn([C@H]2C[C@H](N=[N+]=[N-])[C@@H](CO)O2)c(=O)[nH]c1=O` [zidovudine] (10 µM): the morphology score is -0.144.

In turn, `CC[N+](CC)(CC)CCOc1ccc(/C=C/c2ccccc2)cc1` (10 µM) came in with a morphology score of -0.141.

In the case of `O=C1OC2(c3ccc(O)cc3Oc3cc(O)ccc32)c2ccccc21` [fluorescein] (10 µM), the morphology score was 0.0519.

Consider `C[C@]12CCC(=O)C=C1CC[C@@H]1[C@@H]2[C@@H](O)C[C@@]2(C)[C@H]1CC[C@]2(O)C(=O)COP(=O)(O)O` [hydrocortisone-phosphate] (10 µM), for which the morphology score was -0.00553.

Take `CCCCS(=O)(=O)N[C@@H](Cc1ccc(OCCCCC2CCNCC2)cc1)C(=O)O` [tirofiban] (10 µM): the morphology score was 0.0487.

Source of the values: the supplement of paper PMC13380429.
